# Assay results: PubChem BioAssay (NCI)
# About 79,000 compounds went through this panel and 15% of them were active in at least one assay; those are over-represented in the sample as a whole. Unmarked numbers belong to inactive results. Calls of active or inactive are those of the source. No stated cut-off is given here; in the data, active means growth inhibition above about 70%; inactive means the rest.
# Columns and labels:
# [1] = NCI Yeast Anticancer Drug Screen. Data for the rad50 strain (AID 155);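 further: 0% = growth of vehicle-only cultures of the same strain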; details: S. cerevisiae rad50 strain growth inhibition; at 50.0 µM; stronger effect = higher value
# In short: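 Yeast carrying a defined DNA repair defect were exposed to test compounds, and growth was compared with vehicle-treated controls to give percent inhibition.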
# [2] = NCI Yeast Anticancer Drug Screen. Data for the mec2-1 strain (AID 157); details: S. cerevisiae mec2-1 strain, at 50.0 µM, stronger effect = higher value
# In short: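 Mutant yeast (mec2-1) grown with compound; growth inhibition relative to vehicle control reported.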
# [3] = NCI Yeast Anticancer Drug Screen. Data for the sgs1 mgt1 strain (AID 161);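 further: 0% = growth of cultures given vehicle only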; details: S. cerevisiae sgs1 mgt1 strain, at 50.0 µM, stronger effect = higher value
# In short: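 This yeast growth screen uses a strain with defined DNA-repair lesions; compound-treated growth is compared with vehicle-treated growth.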
# [4] = NCI Yeast Anticancer Drug Screen. Data for the cln2 rad14 strain (AID 165);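 further: 0% = growth equal to vehicle treated cultures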; details: S. cerevisiae cln2 rad14 strain, at 50.0 µM, stronger effect = higher value
# In short: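 Readout is yeast growth inhibition versus vehicle-treated controls, using a strain with cln2 and rad14 alterations exposed to compound.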
# [5] = NCI Yeast Anticancer Drug Screen. Data for the bub3 strain (AID 167); details: S. cerevisiae bub3 mutant strain, at 50.0 µM, stronger effect = higher value
# In short: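 Compounds were applied to a genetically altered yeast strain carrying a cell-cycle control defect. Growth inhibition was scored against vehicle-treated controls.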
# [6] = NCI Yeast Anticancer Drug Screen. Data for the mlh1 rad18 strain (AID 175); details: S. cerevisiae mlh1 rad18 strain growth inhibition; at 50.0 µM; stronger effect = higher value
# In short: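 Genetically defined yeast (DNA repair-deficient) exposed to compounds; growth inhibition determined relative to vehicle.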
Compound,growth inhibition [1],growth inhibition [2],growth inhibition [3],growth inhibition [4],growth inhibition [5],growth inhibition [6]
O=C(c1ccccc1)C(c1ccccc1)n1nc2c(c1-c1ccccc1)CCCC2 (stereo not drawn),84.4% (active),87.2% (active),83.9% (active),88.4% (active),86.4% (active),91.4% (active)
CC1OC(c2c(Cl)cccc2[N+](=O)[O-])OC1C (stereo not drawn),3.5%,-9.2%,5.6%,0.5%,-7.6%,20%
Nc1ccc2c(c1)C(=O)CCCC2,1.55%,-8.95%,-2.15%,-10.1%,1.25%,14.1%
CC(=O)NC(NC(C)=O)c1ccccc1,-16.6%,-8.5%,-5.45%,-8.55%,-26.4%,-20.5%
Cc1c(O)cccc1C(=O)C[n+]1ccccc1,3.85%,-8%,10.8%,-24.9%,-6.9%,1.25%
CCC(N)(C(=O)O)C(C)C (stereo not drawn),-25.7%,-8.65%,-12.1%,-0.45%,8.4%,-3.75%
COC(=O)c1c2c(cc3c1CC1(C3)Cc3ccc4c(c3C1=O)CCC4)CCC2 (stereo not drawn),12.5%,14.4%,-7.35%,-13.8%,-21.1%,-86%
CCOC(=O)CCC(NC(=O)C(N)c1ccc([N+](=O)[O-])cc1)C(=O)NC(CCC(=O)OCC)C(=O)OCC (stereo not drawn),-5.4%,-7.5%,1.2%,0.5%,-2.55%,4.55%
Cc1ccc(C)o1,-5.3%,5.5%,-8.65%,-12.2%,-1.1%,2.6%
C/C(CC/C(C)=N/O)=N\O,6.4%,4.25%,-0.55%,-9.45%,11.6%,9.7%
CC=C(c1ccc(OC)cc1)c1ccc(OC)cc1,0.9%,-9.95%,5%,-46.9%,2.55%,-4.5%
Cc1ccc(S(=O)(=O)OCC2C(c3ccccc3)CCC(c3ccccc3)C2COS(=O)(=O)c2ccc(C)cc2)cc1 (stereo not drawn),-5.6%,-5.4%,-16.1%,-28.6%,4.25%,4.45%
CCCCCCCCCCCCCCCCCC(=O)CCCCCCCCCCCCCCCCC,-17.3%,-21.7%,-6.65%,13.8%,-6.2%,-16.7%
CC(=O)COc1ccccc1[N+](=O)[O-],9.65%,0%,8.15%,8.95%,1.3%,15.8%
COC(=O)C1(CC(=O)c2ccc(N3CCN(c4ccc(C(=O)CC5(C(=O)OC)NC(=S)NC(=O)C5C#N)cc4)CC3)cc2)NC(=S)NC(=O)C1C#N (stereo not drawn),-19.5%,-0.6%,-21.4%,3.95%,-18%,-17.1%
O=C=Nc1cc(Cl)ccc1Cl,38.5%,21.8%,17.4%,-24.4%,7.95%,28.9%
O=c1oc2ccccc2c2c1cnn2-c1ccccc1,-12.7%,-4%,-7.85%,-5.9%,-21.7%,-4.45%
O=S(=O)(Cc1ccccc1)/C(=C\c1ccccc1)c1ccccc1,-6.65%,11.4%,2.4%,0.1%,6.6%,5.5%
Cc1ccccc1C(OCCN(C)C)c1ccccc1 (stereo not drawn),-46.2%,-44.8%,-44%,-6.65%,-39%,-28.1%

Compound,growth inhibition [1],growth inhibition [2],growth inhibition [3],growth inhibition [4],growth inhibition [5],growth inhibition [6]
COC(=O)C1=C(O)/C(=C\c2ccccc2)NC1=O,9.35%,-11.3%,-12.9%,-40.4%,-17.8%,-5.7%
C=CC[N+]12CC=C3COC(=O)C(C)(O)C(C)(O)C(C)C(=O)OC(CC1)C32 (stereo not drawn),0.4%,-0.2%,0.4%,-25.9%,-3.55%,-5.65%
COC(=O)c1ccc(/C=C/c2cc(O)ccc2O)cc1,16.5%,25.8%,56.6%,44.5%,52.5%,75% (active)
COc1cc(=O)n2c3ccccc3n(C)c2c1C#N,-9.75%,-16.9%,-0.95%,-0.25%,-4.35%,41.8%
c1ccc(C2=NCCc3cc4c(cc32)OCO4)cc1,3.35%,0.7%,7.8%,10.1%,13.2%,9.4%
CC(C)c1ccc(OC(=O)Nc2c(Cl)cccc2Cl)cc1,-18.4%,-27.6%,5.95%,5.6%,7.2%,-3.65%
COc1nc(N)c2[nH]cnc2n1,0.95%,21.4%,2.05%,21.4%,5.15%,3.4%
COC(=O)c1ccc(C(=O)OC)cc1,-12.2%,-26.1%,15.9%,12.2%,8.95%,11.3%
O=P(O)(O)Oc1ccc(NCCO)cc1,-9.5%,-5%,3.3%,17.4%,7.55%,-13.9%
CCCCCCCCCCCCCC(=O)CCCC,-9.7%,-8.4%,2.2%,-22.5%,-2.45%,-18%
CC1COS(=O)(=O)CS(=O)(=O)O1 (stereo not drawn),-61.2%,-17.4%,-15.8%,-57.8%,6.7%,-16.1%
NNC(=O)C(=O)NN=C(C(Cl)(Cl)CO)C(Cl)(Cl)CO,18.9%,-0.65%,15.1%,14.1%,22.3%,20.4%
O=C(C(=Nc1ccccc1)C(=Nc1ccccc1)C(=O)c1ccccc1)c1ccccc1,78.8% (active),32.1%,55.2%,8.5%,15.3%,37%
Clc1ccccc1NCSC1=NCCS1,5.95%,-15.8%,3.9%,-19.6%,-3.85%,20.8%
CN(Cc1ccccc1)C(=O)Nc1ccc(F)c([N+](=O)[O-])c1,7.95%,28.6%,21.9%,-4.2%,50.6%,16.2%
O=S(=O)(CC1=NC2C=CC=CC2N=C1)NCc1ccccc1 (stereo not drawn),7.3%,-18.9%,12.8%,30.3%,25.6%,-11.8%
N#CC(C(N)=O)C(CC(=O)c1ccccc1)c1ccccc1 (stereo not drawn),-7.65%,-3.1%,13.3%,15.9%,19.2%,-2.05%
Nc1cccc(C(F)(F)F)c1[N+](=O)[O-],-8.25%,-28%,-22.4%,-23.4%,-25.9%,18.1%
CCCCCCCCCC(O)CCCC(O)C(O)CCCCCCC(=O)O (stereo not drawn),13.1%,15%,22.7%,17.5%,-3.05%,37.6%
